The panel holds about 83,000 compounds, 20% with a hit somewhere; the sample as a whole holds those more often.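 Negative percent growth values reflect cell death: -40 means 40% of the cells present at the start died, and -100 means all died.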 Activity calls are given as the source filed them. Rule for the calls: active = growth percent below 10; inactive = the rest.
Experiments:
Test in all cases: NCI-60 one-dose screen, 48 h (100 = growth as untreated, 0 = no growth, -100 = all killed)
NCI-H23 lung = tested on: NCI-H23 lung
NCI-H226 lung = tested on: NCI-H226 lung
NCI-H322M lung = tested on: NCI-H322M lung
HOP-62 NSCLC = tested on: HOP-62 NSCLC
NCI-H460 lung = tested on: NCI-H460 lung
HOP-92 NSCLC = tested on: HOP-92 NSCLC
NCI-H522 lung = tested on: NCI-H522 lung
A549/ATCC NSCLC = tested on: A549/ATCC NSCLC
786-0 renal = tested on: 786-0 renal
COLO 205 colon = tested on: COLO 205 colon
DU-145 prostate = tested on: DU-145 prostate
MALME-3M melanoma = tested on: MALME-3M melanoma
MDA-MB-231 breast = tested on: MDA-MB-231 breast
RXF 393 renal = tested on: RXF 393 renal
SF-268 CNS = tested on: SF-268 CNS
SF-295 CNS = tested on: SF-295 CNS
SF-539 CNS = tested on: SF-539 CNS
UACC-257 melanoma = tested on: UACC-257 melanoma
M14 melanoma = tested on: M14 melanoma
K-562 leukemia = settings: 10 µM unless noted

Measured: growth

CC/C(=C(/c1ccc(O)cc1)c1ccc(OCCN(C)C(=O)COCCOCCNC(=O)Cc2ccc3c(c2)CN([C@@H]2CCC(=O)NC2=O)C3=O)cc1)c1ccccc1
inactive: NCI-H23 lung; 1 µM 101% | NCI-H23 lung; 10 µM 97.4% | NCI-H226 lung; 1 µM 93.8% | NCI-H226 lung; 10 µM 39.9% | NCI-H322M lung; 1 µM 93.9% | NCI-H322M lung; 10 µM 64.1% | HOP-62 NSCLC; 1 µM 91.6% | HOP-62 NSCLC; 10 µM 38.8% | NCI-H460 lung; 1 µM 125% | NCI-H460 lung; 10 µM 110% | HOP-92 NSCLC; 1 µM 15.5% | HOP-92 NSCLC; 10 µM 12.7% | NCI-H522 lung; 1 µM 93.6% | NCI-H522 lung; 10 µM 88.1% | A549/ATCC NSCLC; 1 µM 102% | A549/ATCC NSCLC; 10 µM 88.1% | 786-0 renal; 1 µM 96% | 786-0 renal; 10 µM 80.7% | COLO 205 colon; 1 µM 96.4% | COLO 205 colon; 10 µM 31.2% | DU-145 prostate; 1 µM 104% | DU-145 prostate; 10 µM 105% | MALME-3M melanoma; 1 µM 51.4% | RXF 393 renal; 1 µM 97.4% | RXF 393 renal; 10 µM 99.2% | SF-268 CNS; 1 µM 96.2% | SF-268 CNS; 10 µM 61.3% | SF-295 CNS; 1 µM 101% | SF-295 CNS; 10 µM 94.7% | SF-539 CNS; 1 µM 80.7% | SF-539 CNS; 10 µM 65.3% | UACC-257 melanoma; 1 µM 101% | UACC-257 melanoma; 10 µM 99.8% | M14 melanoma; 1 µM 92.8% | M14 melanoma; 10 µM 65.4%
active: MALME-3M melanoma; 10 µM 1.5% | MDA-MB-231 breast; 1 µM 9.31% | MDA-MB-231 breast; 10 µM -22.2%

C#CCN(C)CCCOc1ccc(N(C)C(=O)c2cc(C(C)C)c(O)cc2O)cc1Cl
active: NCI-H460 lung; 10 µM unless noted -13.3% | HOP-92 NSCLC; 10 µM unless noted -23.9% | COLO 205 colon; 10 µM unless noted 7.34% | K-562 leukemia 3.57% | MALME-3M melanoma; 10 µM unless noted -27.8% | MDA-MB-231 breast; 10 µM unless noted -15.8% | SF-295 CNS; 10 µM unless noted 6.57% | UACC-257 melanoma; 10 µM unless noted 9.35% | M14 melanoma; 10 µM unless noted 0.868%
inactive: NCI-H23 lung; 10 µM unless noted 12.3% | NCI-H226 lung; 10 µM unless noted 13.7% | NCI-H322M lung; 10 µM unless noted 34.8% | HOP-62 NSCLC; 10 µM unless noted 34.6% | NCI-H522 lung; 10 µM unless noted 12.6% | A549/ATCC NSCLC; 10 µM unless noted 15.9% | 786-0 renal; 10 µM unless noted 33.5% | DU-145 prostate; 10 µM unless noted 24.3% | RXF 393 renal; 10 µM unless noted 22.3% | SF-268 CNS; 10 µM unless noted 41.4% | SF-539 CNS; 10 µM unless noted 17.3%

Oc1ccc(Cl)c(Nc2nc(SCCN3CCOCC3)nc3c2cnn3CC(Cl)c2ccc(Br)cc2)c1 (stereo not drawn)
inactive: NCI-H23 lung; 10 µM unless noted 31.8% | NCI-H226 lung; 10 µM unless noted 38.5% | NCI-H322M lung; 10 µM unless noted 92.8% | HOP-62 NSCLC; 10 µM unless noted 32.7% | NCI-H460 lung; 10 µM unless noted 10.1% | NCI-H522 lung; 10 µM unless noted 22.2% | A549/ATCC NSCLC; 10 µM unless noted 12% | 786-0 renal; 10 µM unless noted 43.3% | COLO 205 colon; 10 µM unless noted 106% | DU-145 prostate; 10 µM unless noted 35% | MALME-3M melanoma; 10 µM unless noted 12.2% | SF-268 CNS; 10 µM unless noted 40.8% | SF-295 CNS; 10 µM unless noted 13% | SF-539 CNS; 10 µM unless noted 29.2% | UACC-257 melanoma; 10 µM unless noted 28.2% | M14 melanoma; 10 µM unless noted 25%
active: HOP-92 NSCLC; 10 µM unless noted -6.99% | K-562 leukemia -22.9% | MDA-MB-231 breast; 10 µM unless noted -3.97% | RXF 393 renal; 10 µM unless noted -14.2%

COC(=O)c1cc(C(C)=O)n2c3ccccc3c3ccccc3c12
inactive: NCI-H23 lung; 10 µM unless noted 78.1% | NCI-H226 lung; 10 µM unless noted 61.3% | NCI-H322M lung; 10 µM unless noted 104% | HOP-62 NSCLC; 10 µM unless noted 57.9% | NCI-H460 lung; 10 µM unless noted 110% | HOP-92 NSCLC; 10 µM unless noted 28.1% | NCI-H522 lung; 10 µM unless noted 86.4% | A549/ATCC NSCLC; 10 µM unless noted 96.9% | 786-0 renal; 10 µM unless noted 36.6% | COLO 205 colon; 10 µM unless noted 108% | DU-145 prostate; 10 µM unless noted 67% | K-562 leukemia 85.9% | MALME-3M melanoma; 10 µM unless noted 84.6% | MDA-MB-231 breast; 10 µM unless noted 33.2% | RXF 393 renal; 10 µM unless noted 11.8% | SF-268 CNS; 10 µM unless noted 59.5% | SF-295 CNS; 10 µM unless noted 56% | SF-539 CNS; 10 µM unless noted 28.5% | UACC-257 melanoma; 10 µM unless noted 118% | M14 melanoma; 10 µM unless noted 72.1%

Cn1cc(-c2cc3nc(-c4cn(C)c5ncccc45)cc(N)n3n2)c2cc(F)ccc21
active: NCI-H226 lung; 10 µM unless noted 3.92% | HOP-62 NSCLC; 10 µM unless noted -14.7% | HOP-92 NSCLC; 10 µM unless noted -0.741% | MDA-MB-231 breast; 10 µM unless noted 3.66% | RXF 393 renal; 10 µM unless noted -14.4%
inactive: NCI-H23 lung; 10 µM unless noted 21.2% | NCI-H322M lung; 10 µM unless noted 52.1% | NCI-H460 lung; 10 µM unless noted 37.6% | NCI-H522 lung; 10 µM unless noted 22.7% | A549/ATCC NSCLC; 10 µM unless noted 19.6% | 786-0 renal; 10 µM unless noted 17.6% | COLO 205 colon; 10 µM unless noted 47.1% | DU-145 prostate; 10 µM unless noted 21.8% | K-562 leukemia 20.7% | MALME-3M melanoma; 10 µM unless noted 62% | SF-268 CNS; 10 µM unless noted 52.3% | SF-295 CNS; 10 µM unless noted 28.3% | SF-539 CNS; 10 µM unless noted 12.8% | UACC-257 melanoma; 10 µM unless noted 72.7% | M14 melanoma; 10 µM unless noted 71.2%

COc1ccc2c(c1)C(Sc1ccc(Br)cc1)c1c(nc(N)c(C#N)c1N)O2 (stereo not drawn)
inactive: NCI-H23 lung; 10 µM unless noted 79.1% | NCI-H226 lung; 10 µM unless noted 83.1% | NCI-H322M lung; 10 µM unless noted 84.2% | HOP-62 NSCLC; 10 µM unless noted 93.7% | NCI-H460 lung; 10 µM unless noted 82.4% | HOP-92 NSCLC; 10 µM unless noted 111% | NCI-H522 lung; 10 µM unless noted 77.1% | A549/ATCC NSCLC; 10 µM unless noted 89.7% | 786-0 renal; 10 µM unless noted 83% | COLO 205 colon; 10 µM unless noted 90% | DU-145 prostate; 10 µM unless noted 95.4% | K-562 leukemia 69.1% | MALME-3M melanoma; 10 µM unless noted 85.2% | MDA-MB-231 breast; 10 µM unless noted 79.2% | RXF 393 renal; 10 µM unless noted 67.6% | SF-268 CNS; 10 µM unless noted 75.2% | SF-295 CNS; 10 µM unless noted 81.1% | SF-539 CNS; 10 µM unless noted 88.8% | UACC-257 melanoma; 10 µM unless noted 103% | M14 melanoma; 10 µM unless noted 85.6%

COc1ccc(/C=C/C(=O)c2ccc(S(=O)(=O)NCCNc3nc(N(C)C)nc(N4CCOCC4)n3)cc2)cc1
inactive: NCI-H23 lung; 10 µM unless noted 97.7% | NCI-H226 lung; 10 µM unless noted 89.6% | NCI-H322M lung; 10 µM unless noted 91.7% | HOP-62 NSCLC; 10 µM unless noted 102% | NCI-H460 lung; 10 µM unless noted 104% | HOP-92 NSCLC; 10 µM unless noted 93.1% | NCI-H522 lung; 10 µM unless noted 64.7% | A549/ATCC NSCLC; 10 µM unless noted 91.5% | 786-0 renal; 10 µM unless noted 80.1% | COLO 205 colon; 10 µM unless noted 110% | DU-145 prostate; 10 µM unless noted 103% | K-562 leukemia 35.9% | MALME-3M melanoma; 10 µM unless noted 97.5% | MDA-MB-231 breast; 10 µM unless noted 88.4% | RXF 393 renal; 10 µM unless noted 92.1% | SF-268 CNS; 10 µM unless noted 84.1% | SF-295 CNS; 10 µM unless noted 92.5% | SF-539 CNS; 10 µM unless noted 83.7% | UACC-257 melanoma; 10 µM unless noted 96.5% | M14 melanoma; 10 µM unless noted 92.1%

Source: PubChem BioAssay (NCI)
